From PubChem BioAssay (Tox21)
Results filed as inconclusive are left out. Some structures have more than one record in an assay (separate samples or runs), and their calls can disagree. The source made the active and inactive calls. Unless noted, calls come from the whole dose curve.

Assays:
[1] = Nuclear factor erythroid 2-related factor 2/antioxidant responsive element (Nrf2/ARE) small molecule agonists: qHTS cell viability counter screen in human keratinocytes (AID 1919968; active = well fitted curve in the direction sought with a large enough effect in the repeat runs; an effect the other way counts as inactive or inconclusive; note: nearly all actives have a fitted effect of over 55% in size)
Procedure, shortened: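 Cells of the KeratinoSens line were plated at 1,500 per well and left for 5 h before compound transfer from DMSO stocks. After a 23 h incubation (37 C, 5% CO2), CellTiter-Fluor was added. Signal was taken as fluorescence intensity 1 h later.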

[2] = Nuclear factor erythroid 2-related factor 2/antioxidant responsive element (Nrf2/ARE) small molecule agonists: luciferase reporter gene qHTS assay in human keratinocytes (AID 1919969); note: nearly all actives have a fitted effect of over 35% in size; note: potency is the fitted concentration of half-maximal effect
[3] = molecular target: KiSS-1 receptor (Homo sapiens) (UniProt Q969F8); assay: Human kisspeptin (KISS1R) small molecule agonists, calcium flux assay in KISS1R-HEK293 cells (AID 1920064; active = well fitted curve in the direction sought with a large enough effect in the repeat runs; an effect the other way counts as inactive or inconclusive)
Chain of KiSS-1 receptor (Homo sapiens) (Q969F8 whole entry, looked up): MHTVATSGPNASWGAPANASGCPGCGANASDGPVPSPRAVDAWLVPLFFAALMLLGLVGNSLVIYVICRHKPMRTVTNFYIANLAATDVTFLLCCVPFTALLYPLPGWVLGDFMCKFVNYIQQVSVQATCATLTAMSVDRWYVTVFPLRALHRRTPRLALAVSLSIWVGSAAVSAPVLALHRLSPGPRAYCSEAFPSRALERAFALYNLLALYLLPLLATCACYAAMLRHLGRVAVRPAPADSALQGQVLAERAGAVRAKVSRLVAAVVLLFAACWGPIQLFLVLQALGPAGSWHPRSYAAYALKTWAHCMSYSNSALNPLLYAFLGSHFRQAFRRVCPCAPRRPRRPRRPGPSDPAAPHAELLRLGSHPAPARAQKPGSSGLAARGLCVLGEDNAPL
Procedure, shortened: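 Cell line: HEK293, stable human KISS1R. Dye loading 1 h at 37 C after 18 h culture. Read: kinetic fluorescence, 480/540 nm, 3 min at 1 s intervals.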

[4] = G protein-coupled receptor (GPCR) small molecule agonists, calcium flux assay: HEK293 wild type cell line counter screen (AID 1920065)
Procedure, shortened: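 Tox21 10K compounds, 15 concentrations each in triplicate, pin-transferred in DMSO onto dye-loaded cells; kinetic read at 480/540 nm for 3 min, 1 s intervals.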

[5] = p53 small molecule agonists, cell-based qHTS assay with human liver microsomes (AID 1963577);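 note: p53 response element beta-lactamase reporter cells with liver microsomes plus NADPH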
Procedure, shortened: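 HLM-supplemented p53RE-bla reporter assay: 16 h compound exposure at 37 C, microsomes and NADPH each 0.5 mg/mL final, read by fluorescence intensity.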

[6] = p53 small molecule agonists, cell-based qHTS assay with rat liver microsomes (AID 1963578)
Procedure, shortened: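 Quantitative HTS of the Tox21 10K library: p53RE-bla cells, rat liver microsomes plus NADPH at 0.5 mg/mL final each, 16 h at 37 C, beta-lactamase fluorescence detection.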

[7] = p53 small molecule agonists, cell-based qHTS assay with human liver microsomes: qHTS cell viability counter screen (AID 1963579); note: nearly all actives have a fitted effect of over 45% in size
Procedure, shortened: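 Viability of p53RE-bla cells is measured as CellTiter-Glo luminescence following a 16 h, 37 C incubation with compound, liver microsomes from human donors and NADPH.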

[8] = p53 small molecule agonists, cell-based qHTS assay with rat liver microsomes: qHTS cell viability counter screen (AID 1963580); note: nearly all actives have a fitted effect of over 45% in size
Procedure, shortened: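 Cytotoxicity counter screen: intracellular ATP read by CellTiter-Glo luminescence in the p53 reporter wells. HCT-116 p53RE-bla cells were treated for 16 h at 37 C alongside rat liver microsomes and NADPH, each 0.5 mg/mL final.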

[9] = p53 small molecule agonists, cell-based qHTS assay: qHTS cell viability counter screen (AID 1963581); note: nearly all actives have a fitted effect of over 45% in size
Procedure, shortened: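 ATP content measured by luminescence in HCT-116 p53RE-bla cells treated 16 h at 37 C, same wells as the reporter screen.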

[10] = p53 small molecule agonists, cell-based qHTS assay (AID 1963582; active = well fitted activation curve with a large enough effect in the signal ratio in the repeat runs, not every such curve was filed as active; the % refers to the signal ratio)
Procedure, shortened: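 16 h compound exposure (37 C) of p53 response element–bla cells, preceded by 5 h recovery at 37 C/5% CO2; read-out via LiveBLAzer B/G FRET substrate, 2 h RT, fluorescence intensity.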

[11] = molecular target: 5-hydroxytryptamine receptor 2A (Homo sapiens) (UniProt P28223); assay: 5-hydroxytryptamine receptor 2A (HTR2A) small molecule antagonists, cell-based qHTS assay (AID 1963586); note: nearly all actives have a fitted effect of over 45% in size
Chain of 5-hydroxytryptamine receptor 2A (Homo sapiens) (P28223 whole entry, looked up): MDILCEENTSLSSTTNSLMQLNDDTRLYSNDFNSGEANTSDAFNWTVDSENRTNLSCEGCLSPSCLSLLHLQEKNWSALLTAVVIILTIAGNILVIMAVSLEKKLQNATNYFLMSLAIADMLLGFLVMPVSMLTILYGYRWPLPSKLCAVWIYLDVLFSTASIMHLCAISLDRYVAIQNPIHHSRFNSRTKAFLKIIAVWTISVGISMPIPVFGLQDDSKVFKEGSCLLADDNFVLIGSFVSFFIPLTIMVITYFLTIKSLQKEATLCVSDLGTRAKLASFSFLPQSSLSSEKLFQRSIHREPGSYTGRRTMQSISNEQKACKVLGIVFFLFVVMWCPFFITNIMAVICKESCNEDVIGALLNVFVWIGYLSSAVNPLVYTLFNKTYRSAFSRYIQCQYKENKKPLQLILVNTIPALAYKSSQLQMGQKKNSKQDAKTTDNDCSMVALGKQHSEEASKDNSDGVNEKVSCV
Procedure, shortened: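 CHO cells stably expressing human HTR2A were plated for 18 h at 37 C, then loaded with calcium dye for 1 h. Compounds were preincubated 5 min at room temperature before DOI (4 nM solution) was added. Kinetic fluorescence was read for 3 min.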

[12] = molecular target: 5-hydroxytryptamine receptor 2A (Homo sapiens) (UniProt P28223); assay: 5-hydroxytryptamine receptor 2A (HTR2A) small molecule agonists, cell-based qHTS assay (AID 1963587); note: nearly all actives have a fitted effect of over 30% in size
Procedure, shortened: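 Kinetic calcium-flux fluorescence (2 min, 1 sec intervals) after compound addition in agonist mode. HTR2A-CHO cells were cultured 18 h, then dye-loaded 1 h at 37 C.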

[13] = cAMP Responsive Elements (CRE) small molecule agonists, cell-based qHTS assay (AID 1963590)
Procedure, shortened: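 HEK 293T cells stably bearing CRE-bla were plated at 2,000 cells per well and rested 18 h. Compounds, positive controls or DMSO were added for 3 h at 37 C. LiveBLAzer B/G substrate was then loaded for 2 h at room temperature.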

[14] = cAMP Responsive Elements (CRE) small molecule antagonists, cell-based qHTS assay (AID 1963591; active = well fitted inhibition curve with a large enough effect in the signal ratio in the repeat runs, not every such curve was filed as active; the % refers to the signal ratio)
Procedure, shortened: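 First, CRE-bla HEK293T cells settled 18 h at 37 C. Next, compound and 0.25 uM final NKH477 were applied for 3 h. Last, LiveBLAzer B/G substrate was loaded for 2 h at room temperature.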

[15] = molecular target: Beta-2 adrenergic receptor (Homo sapiens) (UniProt P07550); assay: Adrenergic beta2 receptor (ADRB2) small molecule antagonists, cell-based qHTS assay (AID 1963592); note: series mostly up to about 92 µM; nearly all actives have a fitted effect of over 50% in size
Chain of Beta-2 adrenergic receptor (Homo sapiens) (P07550 whole entry, looked up): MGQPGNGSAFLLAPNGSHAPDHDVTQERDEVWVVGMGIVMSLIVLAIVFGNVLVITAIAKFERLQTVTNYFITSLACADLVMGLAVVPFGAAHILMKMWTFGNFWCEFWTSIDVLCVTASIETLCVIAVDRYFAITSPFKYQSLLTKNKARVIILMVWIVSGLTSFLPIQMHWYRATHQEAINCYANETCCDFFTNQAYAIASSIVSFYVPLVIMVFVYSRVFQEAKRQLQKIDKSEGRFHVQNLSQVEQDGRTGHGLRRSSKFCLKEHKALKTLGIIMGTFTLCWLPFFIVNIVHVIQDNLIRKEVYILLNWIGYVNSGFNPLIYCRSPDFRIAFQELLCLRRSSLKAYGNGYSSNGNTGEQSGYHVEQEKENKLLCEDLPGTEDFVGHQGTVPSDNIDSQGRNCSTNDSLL
Procedure, shortened: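 Assay format: CHO-ADRB2 cells, 18-20hr seeding at 37C/5% CO2, then compound plus 1nM isoproterenol agonist mix for 0.5hr RT. Homogeneous time-resolved fluorescence cAMP detection after 1hr, expressed as 665/615 nm ratio.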

[16] = molecular target: Beta-2 adrenergic receptor (Homo sapiens) (UniProt P07550); assay: Adrenergic beta2 receptor (ADRB2) small molecule agonists, cell-based qHTS assay (AID 1963593); note: potency is the fitted concentration of half-maximal effect;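 for activation: CHO cells stably overexpressing human ADRB2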
Procedure, shortened: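 CHO cells stably over-expressing ADRB2 were plated overnight at 37C, then dosed with compounds plus a stimulation mix containing 100uM IBMX and 25uM Ro-20-1724 for 0.5hr at room temperature. cAMP was measured by HTRF competition, 1hr.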

[17] = molecular target: D(2) dopamine receptor (Homo sapiens) (UniProt P14416); assay: Dopamine D2 receptor (DRD2) small molecule agonists, cell-based qHTS assay (AID 1963594); note: nearly all actives have a fitted effect of over 35% in size
Chain of D(2) dopamine receptor (Homo sapiens) (P14416 whole entry, looked up): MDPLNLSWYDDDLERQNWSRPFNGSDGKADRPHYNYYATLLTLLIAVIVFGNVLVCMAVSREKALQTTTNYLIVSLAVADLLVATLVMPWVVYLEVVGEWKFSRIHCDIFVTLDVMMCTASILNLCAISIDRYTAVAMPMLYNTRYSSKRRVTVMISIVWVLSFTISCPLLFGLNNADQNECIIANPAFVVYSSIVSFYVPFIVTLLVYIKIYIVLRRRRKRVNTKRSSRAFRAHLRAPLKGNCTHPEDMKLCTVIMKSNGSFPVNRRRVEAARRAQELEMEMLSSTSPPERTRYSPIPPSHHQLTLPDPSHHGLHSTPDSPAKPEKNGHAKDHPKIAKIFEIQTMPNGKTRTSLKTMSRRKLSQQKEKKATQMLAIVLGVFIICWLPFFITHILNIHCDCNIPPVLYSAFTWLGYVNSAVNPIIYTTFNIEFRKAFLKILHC
Procedure, shortened: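 cAMP accumulation in DRD2-HEK293 cells measured by HTRF after 1 h detection; compounds added 10 min before NKH477 (200nM […]) forskolin-analogue stimulation, 30 min at room temperature, with Ro20-1724 present at 0.1 mM final.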

[18] = molecular target: Muscarinic acetylcholine receptor M1 (Homo sapiens) (UniProt P11229); assay: Cholinergic receptor muscarinic 1 (CHRM1) small molecule antagonists, cell-based qHTS assay (AID 1963588); note: nearly all actives have a fitted effect of over 40% in size
Chain of Muscarinic acetylcholine receptor M1 (Homo sapiens) (P11229 whole entry, looked up): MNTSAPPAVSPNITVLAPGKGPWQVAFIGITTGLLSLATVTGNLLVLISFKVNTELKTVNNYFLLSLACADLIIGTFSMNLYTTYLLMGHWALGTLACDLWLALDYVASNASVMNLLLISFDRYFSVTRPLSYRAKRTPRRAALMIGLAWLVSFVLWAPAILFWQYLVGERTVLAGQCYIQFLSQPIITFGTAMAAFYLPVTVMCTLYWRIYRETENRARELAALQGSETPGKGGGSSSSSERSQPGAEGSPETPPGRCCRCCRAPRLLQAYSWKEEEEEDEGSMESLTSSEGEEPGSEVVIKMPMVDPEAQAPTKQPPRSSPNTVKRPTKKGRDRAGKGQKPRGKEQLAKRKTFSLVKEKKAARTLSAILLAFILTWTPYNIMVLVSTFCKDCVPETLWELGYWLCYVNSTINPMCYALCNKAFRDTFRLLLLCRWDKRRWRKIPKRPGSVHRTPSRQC
Procedure, shortened: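 Compounds were tested at 15 concentrations in three independent runs. Dye-loaded CHRM1-CHO cells were exposed 5 min at room temperature before stimulation by acetylcholine added at 50nM. Intracellular calcium was read kinetically on FDSS for 3 min.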

[19] = molecular target: Muscarinic acetylcholine receptor M1 (Homo sapiens) (UniProt P11229); assay: Cholinergic receptor muscarinic 1 (CHRM1) small molecule agonists, cell-based qHTS assay (AID 1963589); note: nearly all actives have a fitted effect of over 35% in size
Procedure, shortened: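 Homogeneous fluorescence calcium flux, agonist mode. Human M1-expressing CHO cells; compound dosed at 15 concentrations, three independent runs; signal sampled every 1 sec.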

[20] = molecular target: D(2) dopamine receptor (Homo sapiens) (UniProt P14416); assay: Dopamine D2 receptor (DRD2) small molecule antagonists, cell-based qHTS assay (AID 1963595; active = well fitted inhibition curve with a large enough effect in the signal ratio in the repeat runs, with a control signal flat; the % refers to the signal ratio)
Procedure, shortened: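 Cells were plated and grown for 24 h at 37 °C. Ro20-1724 (0.1 mM final) went in first, then compound for 10 min. NKH477 (200 nM) with quinpirole (12 nM) followed for 30 min at RT, then HTRF detection reagents for 1 h.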

Measured: Potency

COC(c1ccccc1)(c1ccccc1)[C@H](Oc1nc(C)cc(C)n1)C(=O)O
not listed: [18] | [19] | [20]
inactive: all other assays above

CCc1ccccc1O
60.8 µM (active) and inactive: [2]
not listed: [3] | [5] | [6] | [10]
inactive: all other assays above

NC(=O)NNC(N)=O
inactive: all assays above

CC1(C)[C@H]2CC[C@]1(C)[C@H](O)C2
not listed: [19]
inactive: all other assays above

CC(=O)N(CC(O)CO)c1c(I)c(C(=O)NCC(O)CO)c(I)c(C(=O)NCC(O)CO)c1I (stereo not given)
inactive: all assays above

COC(=O)C1=C(C)NC(C)=C(C(=O)OCC(C)C)C1c1ccccc1[N+](=O)[O-] (stereo not given)
active: [16] 11.9 µM
24.3 µM (active) and inactive: [2]
not listed: [11] | [12] | [13] | [17] | [18] | [19] | [20]
inactive: all other assays above

CC(C=O)c1ccccc1 (stereo not given)
not listed: [3] | [4] | [19]
inactive: all other assays above

C[C@]12CC[C@H]3[C@@H](CCC4=CC(=O)CC[C@@]43C)[C@@H]1CC[C@@H]2C(=O)CO
not listed: [13] | [14]
inactive: all other assays above
